# Source: PubChem BioAssay (Tox21)
# A number with no mark means an inactive call. Calls of active or inactive are those of the source. The call rests on the fitted dose curve. Residues, ends and D or L forms follow the SMILES beside them.
# Molecular target: Acetylcholinesterase (Homo sapiens) (UniProt P22303)
# Test: Acetylcholinesterase (AChE) small molecule antagonists: enzyme-based qHTS assay (AID 1347397); further: nearly all actives have a fitted effect of over 55% in size
# Settings: Potency: AChE enzyme activity inhibition; outcome: AChE enzyme activity inhibition; series mostly up to 115 µM; activity change, negative = inhibition: at the top concentration
# In short: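 In this quantitative HTS, compounds from the Tox21 10K collection were preincubated 30 min at ambient temperature with recombinant human AChE dispensed at 50 mU/mL. Hydrolysis of acetylthiocholine was then followed for 10 min by DTNB colour development.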
# On the % scale 0 is the no-effect control and ±100 the full control effect.
# Acetylcholinesterase (Homo sapiens), sequence (P22303 whole entry, looked up): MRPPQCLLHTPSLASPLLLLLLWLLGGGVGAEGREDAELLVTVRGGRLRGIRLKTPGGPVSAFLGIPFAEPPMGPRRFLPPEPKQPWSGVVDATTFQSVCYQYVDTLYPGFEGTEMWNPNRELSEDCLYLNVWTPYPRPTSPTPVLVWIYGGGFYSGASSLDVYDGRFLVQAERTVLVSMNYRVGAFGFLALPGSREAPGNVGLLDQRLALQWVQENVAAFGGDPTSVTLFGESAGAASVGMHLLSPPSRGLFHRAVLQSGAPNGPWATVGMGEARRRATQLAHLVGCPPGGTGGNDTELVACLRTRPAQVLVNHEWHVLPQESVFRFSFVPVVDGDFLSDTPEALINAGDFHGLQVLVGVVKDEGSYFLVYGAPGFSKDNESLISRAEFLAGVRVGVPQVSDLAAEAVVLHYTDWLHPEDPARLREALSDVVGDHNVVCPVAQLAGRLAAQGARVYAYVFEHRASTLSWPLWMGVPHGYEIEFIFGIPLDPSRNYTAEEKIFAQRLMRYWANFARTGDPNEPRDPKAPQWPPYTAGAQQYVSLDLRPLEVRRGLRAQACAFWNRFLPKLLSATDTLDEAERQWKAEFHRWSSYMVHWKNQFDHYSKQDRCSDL
Structure (SMILES),"activity change, negative = inhibition",Potency,outcome
O=C(c1ccccc1)c1ccc(O)cc1,-0.679%,,
O=[N+]([O-])c1cccc(S(=O)(=O)O)c1,-0.278%,,
CC(COC(=O)c1ccccc1)OC(=O)c1ccccc1 (stereo not given),-1.36%,,
O=C(O)[C@H](O)[C@@H](O)[C@H](O[C@@H]1O[C@H](CO)[C@H](O)[C@H](O)[C@H]1O)[C@H](O)CO,1.24% [at 53 µM],,
COC(=O)CC(=O)OC,,inactive,
CC(C)NC(=O)NC(C)C,1.35%,,
O=C(O)CC(=O)C(=O)O,0.273%,,
Cc1cc(NC(=O)C2=C(O)c3ccccc3S(=O)(=O)N2C)no1,4.31% [at 53 µM],,
C[C@]12C(=O)OC(=O)[C@H]1[C@H]1C=C[C@@H]2C1,1.91%,,
CC(=O)Nc1ccc(C)c(Cl)c1,2.87%,,
CCC(=O)OC(C)c1ccccc1 (stereo not given),0%,,
CCCCCCCCC/C=C/CC1CC(=O)OC1=O (stereo not given),,inactive,
CCCCCCCCCCCC(=O)OCC(C)OC(=O)CCCCC(=O)O (stereo not given),0.132% [at 53 µM],,
Nc1nc2ccccc2[nH]1,,inactive,
CCOc1cc(NC(C)=O)ccc1C(=O)OC,1.22% [at 53 µM],,
C=CC(C)(C)CC(=O)OC,-1.64%,,
N[C@H](Cc1c[nH]c2ccccc12)C(=O)O,,inactive,
CC(C)(C)C(=O)CC(=O)C(C)(C)C,0.681%,,
N/C(=N\N=C\c1ccc(Cl)cc1)N/N=C/c1ccc(Cl)cc1,-0.328% [at 53 µM],,
CC(=O)N(CC(O)CN(C(C)=O)c1c(I)c(C(=O)NCC(O)CO)c(I)c(C(=O)NCC(O)CO)c1I)c1c(I)c(C(=O)NCC(O)CO)c(I)c(C(=O)NCC(O)CO)c1I (stereo not given),0.361% [at 53 µM],,

Structure (SMILES),"activity change, negative = inhibition",Potency,outcome
C=C(C)[C@H]1CC=C(C)C(=O)C1,,inactive,
OC[C@H]1O[C@@H]2O[C@H]3[C@H](O)[C@@H](O)[C@@H](O[C@H]4[C@H](O)[C@@H](O)[C@@H](O[C@H]5[C@H](O)[C@@H](O)[C@@H](O[C@H]6[C@H](O)[C@@H](O)[C@@H](O[C@H]7[C@H](O)[C@@H](O)[C@@H](O[C@H]1[C@H](O)[C@H]2O)O[C@@H]7CO)O[C@@H]6CO)O[C@@H]5CO)O[C@@H]4CO)O[C@@H]3CO,,inactive,
CN1CCC(=C2c3ccccc3C=Cc3ccccc32)CC1,0.0855% [at 53 µM],,
CC(=O)O[C@@]12CO[C@@H]1C[C@H](O)[C@@]1(C)C(=O)[C@H](O)C3=C(C)[C@@H](OC(=O)[C@H](O)[C@@H](NC(=O)OC(C)(C)C)c4ccccc4)C[C@@](O)([C@@H](OC(=O)c4ccccc4)[C@H]21)C3(C)C,0.139% [at 53 µM],,
O=C(O)c1ccccc1[N+](=O)[O-],0.136%,,
C=CC(=O)Nc1cc2c(Nc3ccc(F)c(Cl)c3)ncnc2cc1OCCCN1CCOCC1,0.415% [at 53 µM],,
OC[C@H]1O[C@@H](n2cnc3c(=S)nc[nH]c32)[C@H](O)[C@@H]1O,1.01% [at 53 µM],,
Cc1c(Nc2ncccc2C(=O)O)cccc1C(F)(F)F,0.811% [at 53 µM],,
CCc1nccnc1CC,-0.515% [at 23.6 µM],,
CC1COc2ccccc2N1C(=O)C(Cl)Cl (stereo not given),,inactive,
C[C@@H](CN1CC(=O)NC(=O)C1)N1CC(=O)NC(=O)C1,-0.54% [at 53 µM],,
CC(C)(C)C1CCCCC1O (stereo not given),0%,,
CCOc1ccccc1OCC1CNCCO1 (stereo not given),,,inactive
C=CCOC(=O)CCCCCC,0.0645%,,
CCCCCCCCCC=O,-0.437%,,
C[N+]1(C)[C@@H]2CC(OC(=O)[C@H](CO)c3ccccc3)C[C@H]1[C@@H]1O[C@@H]12 (stereo not given in full),0.22% [at 53 µM],,
O=C(NS(=O)(=O)/C=C/c1ccccc1)c1ccc(F)cc1Cl,-0.0657%,,
CCC(C)n1ncn(-c2ccc(N3CCN(c4ccc(OC[C@H]5CO[C@](Cn6cncn6)(c6ccc(Cl)cc6Cl)O5)cc4)CC3)cc2)c1=O (stereo not given in full),0.234% [at 53 µM],,
COC(=O)[C@H](Cc1ccccc1)NC(=O)[C@@H](N)CC(=O)O (H-Asp-Phe-OMe),,inactive,
CCCCN1C[C@H](O)[C@@H](O)[C@H](O)[C@H]1CO,2.38% [at 53 µM],,
